Rows were chosen to be rich in hits. Some 10% of all compounds tested hit in one or more screens of this group.
IMPase inh = qHTS Assay for Identifying the Cell-Membrane Permeable IMPase Inhibitors; Inositol monophosphatase 1 (Rattus norvegicus), P97697; CHO-M1 cells, IP1 accumulation, HTRF TR-FRET ratio; inhibition (IP1 accumulation), % at 46.1 µM; 120,000 tested, under 10 active; active = well fitted curve in the direction sought with a large enough effect in the signal ratio, not every such curve was filed as active; inconclusive = small, poorly fitted or top-dose-only effect, or a change in a side signal; inactive = no such curve, though single readings can be large or run the other way; the % refers to the signal ratio;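 note: cells stimulated with carbachol in lithium chloride buffer; plate controls were DMSO basal wells for no effect and reference inhibitor wells for full effect; higher means more IMPase inhibition seen as more IP1 and lower FRET ratio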
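Carbachol-driven Gq signalling in CHO-M1 cells (2000/well) generates IP1. Compounds that block IMPase raise IP1 and so reduce the FRET signal from Eu-anti-IP1 and d2-IP1 after a 10 min room-temperature lysis.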
ALDH1A1 inh = qHTS Assay for Inhibitors of Aldehyde Dehydrogenase 1 (ALDH1A1); Aldehyde dehydrogenase 1A1 (Homo sapiens), P00352; Purified ALDH1A1, NADH fluorescence, propionaldehyde substrate; Potency, µM (titrated, usually from 75.3 µM), for the others: at the top dose activity, negative = inhibition, actives largely listed as inhibitors; hit rate 7.3% among 220,000; AID 1030, 2008;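 note: potency is the fitted concentration of half-maximal effect; plate controls were no enzyme wells and a reference inhibitor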
Target sequence (P00352 whole entry, looked up): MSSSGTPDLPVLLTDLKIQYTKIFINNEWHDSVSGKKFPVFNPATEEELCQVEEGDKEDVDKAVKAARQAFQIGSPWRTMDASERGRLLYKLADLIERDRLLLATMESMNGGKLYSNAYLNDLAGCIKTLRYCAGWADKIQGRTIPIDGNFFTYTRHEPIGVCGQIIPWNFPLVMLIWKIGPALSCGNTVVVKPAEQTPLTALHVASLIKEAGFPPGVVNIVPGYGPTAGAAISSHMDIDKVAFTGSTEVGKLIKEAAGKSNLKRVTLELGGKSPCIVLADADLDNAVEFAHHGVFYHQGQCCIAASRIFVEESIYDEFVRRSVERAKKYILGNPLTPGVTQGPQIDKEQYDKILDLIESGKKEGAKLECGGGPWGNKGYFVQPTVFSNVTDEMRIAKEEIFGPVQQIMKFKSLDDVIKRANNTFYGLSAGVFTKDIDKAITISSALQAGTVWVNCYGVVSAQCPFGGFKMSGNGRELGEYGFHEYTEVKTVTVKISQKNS
HPGD inh = qHTS Assay for Inhibitors of HPGD (15-Hydroxyprostaglandin Dehydrogenase) | Potency, µM, for the others: at the top dose activity change, negative = inhibition, hits mostly inhibitors | 15-hydroxyprostaglandin dehydrogenase [NAD(+)] (Homo sapiens), P15428 | purified HPGD, NADH fluorescence kinetic, PGE2 substrate | AID 894, 2007 | hit rate 4.3% among 150,000; note: potency is the fitted concentration of half-maximal effect
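NADH formation kinetics: reaction with 30 uM PGE2 and 1 mM NAD+ (final), 20 nM enzyme, Tris-HCl pH 8 with Tween 20, after 15 min compound preincubation at room temperature. Fluorescence change, last versus first of five reads.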
Lamin A splicing = qHTS Assay for Modulators of Lamin A Splicing; HeLa LMNA splicing GFP/RFP minigene ratio, 48 h; Potency, µM (series often up to 46.1 µM), for the others: top-dose ratio change, negative = inhibition, usual class: inhibitors; hit rate 0.01% among 200,000; AID 1487, 2009; active = well fitted inhibition curve with a large enough effect in the signal ratio, with a control signal flat, not every such curve was filed as active; inconclusive = small, poorly fitted or top-dose-only effect, or effect the other way, or a change in a side signal; the % refers to the signal ratio; note: potency is the fitted concentration of half-maximal effect
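S3 HeLa cells stably expressing lamin A-EGFP splicing minigene plus DsRed2, 600 cells/well, 48 h compound exposure at 37C. Laser-scanning cytometry; analysed as GFP (500-530 nm)/RFP (575-640 nm) total intensity ratio; 0.5% DMSO vehicle.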
PNC inhibitor = High Content Assay for Compounds that inhibit the Assembly of the Perinucleolar Compartment; activity change (PNC), negative = inhibition, % at 10 µM; hit rate 3.1% among 140,000; PC3M PTB-GFP, PNC prevalence imaging, 16 h; stronger effect = lower value;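 active = readout at or below -70, meaning at least 70% loss of cells showing the perinucleolar compartment, a nuclear body marking cancer cells; inconclusive = readout between -30 and a set limit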;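 note: plate controls were DMSO wells for no effect and camptothecin positive control wells for full effect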
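PC3M cells stably expressing PTB-GFP, 750–1000 cells/well, treated 16 h at 37 °C with compound (23 nl of library stock), in duplicate. After paraformaldehyde fixation and Hoechst stain, imaged at 20x; PNC prevalence scored by image analysis.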
KinaseGlo FLuc = Counterscreen for Luciferase (Kinase-Glo TM) Inhibition; Kinase-Glo luciferase, ATP luminescence, 8 min; Potency, µM (series often up to 38.3 µM), without a hit: top-dose activity change, negative = inhibition, actives largely listed as inhibitors; hit rate 0.28% among 200,000; active = well fitted inhibition curve with a large enough effect; inconclusive = small, poorly fitted or top-dose-only effect; note: potency is the fitted concentration of half-maximal effect; nearly all actives have a fitted effect of over 60% in size
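Light output from Kinase-Glo luciferase with luciferin and 10 uM ATP in 50 mM imidazole pH 7.2, KCl, MgCl2, Tween 20, BSA; compound pin-delivered, 8-min ambient incubation, then luminescence read.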
An asterisk follows results filed as active; ? = inconclusive; nt = no result given; ! = a repeat was not active; [ ] = remark or other dose. Unless noted, calls come from the whole dose curve; as a rule, active = well fitted inhibition curve with a large enough effect (not every such curve was filed as active); inconclusive = small, poorly fitted or top-dose-only effect, or another doubt; inactive = no such curve, though single readings can be large or run the other way. Unless noted, % is set by controls: 0 for no effect and ±100 for the full control effect.

SMILES	IMPase inh	ALDH1A1 inh	HPGD inh	Lamin A splicing	PNC inhibitor	KinaseGlo FLuc
COc1ccc(/C=C/C(=O)CC(O)(c2ccccc2)C(F)(F)F)cc1 (stereo not given)	1.5	?	-19.0%	?	-100.0*	-0.5%
COC(=O)c1cc(C(=O)Nc2ccc(S(=O)(=O)NC(C)(C)C)cc2)cc([N+](=O)[O-])c1	nt	14.1µM*	17.8µM*	-1.2%	?	-0.4%
CCCSc1nnc(-c2cnn(-c3ccccc3)c2-n2cccc2)n1C	5.4	?	17.8µM*	20.2%	23.8	0.1%
Cc1oc2c(c1C(=O)NCc1cccc(Br)c1)C1=NCCN1C=N2	nt	nt	nt	3.5%[46 µM]	nt	nt
O=C(Nc1c(C(=O)O)[nH]c2ccccc12)NC1CCCCC1	0.9	?	?	?	-100.0*	-6.7%
CCn1c(=O)cc(SCC(=O)NCc2ccc(C)o2)c2ccccc21	-17.8	-7.6%	28.2µM*	-14.1%	15.1	-1.6%
COc1cccc(-c2cc(C(F)(F)F)n3ncc(C(=O)OC(C)C)c3n2)c1	11.2	nt	nt	nt	nt	nt
CCOc1ccc(NC(=O)c2ccc(NCC(=O)N3CCCCCC3)cc2)cc1	nt	6.31µM*	nt	15.7%[46 µM]	nt	-7.2%
COc1ccc(S(=O)(=O)N2CCOCC2)cc1NC(=O)CCc1c[nH]c2ccccc12	nt	14.1µM*	nt	-17.8%[46 µM]	nt	4.8%
COCCNC(=O)CSc1nc2cc3c(cc2c(=O)n1CCCC(=O)NCc1ccc2c(c1)OCO2)OCO3	nt	nt	nt	1.7%[46 µM]	nt	nt
COc1cc(/C=N/OCC(=O)Nc2ccc(OC(F)F)cc2)ccc1OCc1ccccc1	nt	-2.1%	-13.6%	?	-5.5	-1.3%
O=C(COc1cccc(NC(=O)c2ccccc2)c1)c1ccccc1	nt	8.0%	nt	10.9%[46 µM]	nt	1.1%
CC(=O)NNC(=S)NCCc1ccccc1	nt	1.9%	nt	7.1%[46 µM]	nt	-1.3%
Cc1cc(C)cc(-n2ccn(CC(=O)Nc3cc(C)ccc3C)c(=O)c2=O)c1	nt	nt	nt	-0.1%[46 µM]	nt	nt
Oc1cccc(NC(=S)Nc2cccnc2)c1	nt	-6.6%	-9.6%	6.9%	-87.6*	5.2%
CC(C)c1ccc(Oc2cccc(C(=O)/C(C#N)=C/N(C)C)c2)cc1	5.0	-10.4%	15.8µM*	13.8%	19.5	0.7%
Cn1cccc1C(=O)N1CCC2(CC1)CCN(c1ccccn1)CC2	nt	?	-29.6%	nt	nt	-4.0%
Cc1ccc(CNC(=O)CCS(=O)(=O)c2ccc(Br)s2)o1	-1.5	22.4µM*	-16.2%	6.9%	-1.8	-0.7%
Cn1nnnc1SCC(=O)Nc1ccccc1-c1ccccc1	11.2	12.6µM*	-2.7%	6.2%	-28.8	-0.2%
Cc1ccc(-c2noc(CCC(=O)N(C)c3ccccc3C)n2)cc1	?	-4.1%	14.1µM*	?	13.4	7.9%
Cc1cc(-c2ccc(N=Nc3ccc4c(S(=O)(=O)O)cc(S(=O)(=O)O)c(N)c4c3O)c(C)c2)ccc1N=Nc1ccc2c(S(=O)(=O)O)cc(S(=O)(=O)O)c(N)c2c1O	?	?	5.01µM*	nt	nt	10µM*
Cc1nc(NCc2ccccc2)c2nc(-c3ccccc3)n(CCN3CCCC3)c2n1	nt	?	?	nt	nt	-0.8%
CC(Oc1ccc(Br)cc1)C(=O)NCc1cccnc1 (stereo not given)	nt	6.2%	-2.9%	nt	nt	-1.5%
CCOC(=O)Cc1csc(N)n1	10.5	5.6%	-9.8%	-4.5%	?	-2.1%
COc1ccc(CNc2ncncc2-c2c(C)noc2C)c(OC)c1	nt	11.8%	nt	-3.7%	nt	nt
COc1ccccc1-n1c(-c2ccccc2)n[nH]c1=S	nt	?	nt	nt	nt	7.1%
CC1(C)CC(=O)c2c(nn(-c3ccccc3)c2-c2ccncc2)C1	6.6	14.1µM*	-11.0%	-8.6%	-25.5	1.6%
O=C(CSc1nnc(SCc2ccc(Cl)cc2)s1)c1ccc2c(c1)OCO2	nt	2.24µM*	-12.1%	?	-7.1	2.8%

Screens (PubChem BioAssay)
